Compound activity deposited in PubChem by National Center for Advancing Translational Sciences (NCATS).
D2 PAM-1 – potentiates the human D2 dopamine receptor allosterically; 360,000 tested, 0.23% active; P14416; DiscoveRx D2 beta-arrestin cells, luminescence, 90 min; 100% = 57 uM dopamine signal; AID 624464; potentiation, % (no concentration beside the values); in the data active = potentiation above about 50%
Target sequence (P14416 whole entry, looked up): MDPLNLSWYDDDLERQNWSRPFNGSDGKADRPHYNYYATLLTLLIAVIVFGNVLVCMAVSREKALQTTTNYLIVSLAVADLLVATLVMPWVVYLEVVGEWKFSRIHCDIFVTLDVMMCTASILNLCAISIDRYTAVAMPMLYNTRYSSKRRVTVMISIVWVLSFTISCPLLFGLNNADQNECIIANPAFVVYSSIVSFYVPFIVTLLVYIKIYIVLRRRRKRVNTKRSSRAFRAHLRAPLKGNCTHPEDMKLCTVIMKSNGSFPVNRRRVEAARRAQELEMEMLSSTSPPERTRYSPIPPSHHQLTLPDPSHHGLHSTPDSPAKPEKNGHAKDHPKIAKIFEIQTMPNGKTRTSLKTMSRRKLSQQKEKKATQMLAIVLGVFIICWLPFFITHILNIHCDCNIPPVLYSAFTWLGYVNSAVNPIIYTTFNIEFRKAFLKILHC
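PathHunter beta-arrestin assay in DiscoveRx D2 cells. Compounds were added with an EC20 of dopamine (50 nM final) for 90 min at 37 deg C. Luminescence was read 1 h after detection reagent, with 57 uM dopamine as the EC100 control.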
D2 ag-1 – human D2 receptor agonism in beta-arrestin assay; P14416; DiscoveRx PathHunter D2 beta-arrestin, luminescence, 90 min; 100% = 57 uM dopamine signal; activation, % (concentration not given with the values); 360,000 tested, 0.084% active; AID 624465; in the data active = activation above about 40%
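Agonist mode: compounds alone added to overnight-plated D2 PathHunter cells for 90 min at 37 C, with 57 uM final dopamine (EC100) defining full response. Beta-arrestin recruitment detected by chemiluminescent reagent, read after 1 h at ambient temperature.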
D2 PAM-2 – D2 dopamine receptor (human) potentiation; HEK293 T-REx D2, calcium flux, EC20 dopamine potentiation; 340,000 tested, 0.34% active; AID 485347; potentiation, % at 10 µM; P14416;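 active = potentiation over 3 SD above the plate norm, cut at about 30% in these data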; also: 0% is about no effect
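Tetracycline-induced HEK293 T-REx cells force-coupled to calcium signalling expressed D2; compounds were pin-added after a 10 s baseline, read kinetically 180 s, then an EC20 dopamine challenge followed with a further 180 s calcium read.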
D2 ag-2 – D2 dopamine receptor (human) agonism. P14416. HEK293 T-REx D2 cells, calcium flux agonist mode. activation, % at 2 µM. 340,000 tested, 0.53% active. AID 485358;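 active = activation over 3 SD above normal in the single-dose calcium agonist read, cut at about 30% in these data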; also: 0% is about no effect
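Agonism is scored from calcium flux in a force-coupled, inducible HEK293 cell line expressing D2, read kinetically for 180 s after compound addition against dopamine controls.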
D2 antag – D2 dopamine receptor (human) antagonism | P14416 | HEK293 TREx D2 cells, calcium flux, dopamine EC80 | inhibition, % at 10 µM | 340,000 tested, 2% active; in the data active = inhibition above about 30%; inactive = below that, where a call was filed; also: 0% is about no effect
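HEK293 T-REx D2 cells, tet-induced, calcium dye no-wash. Cpd pintool add, 180 s kinetic, then EC80 DA, 180 s kinetic. Ca flux read.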
An asterisk follows results filed as active. Most compounds without a hit are left out; they make up all but 2.4% or so of the library.

For Cc1ccc(Cl)cc1NC(=O)Cn1c(=O)n(C(C)C)c(=O)c2oc3ccccc3c21 the results were D2 PAM-2 -2 and D2 ag-2 1.
COc1cc(O)c(C(CCN2CCN(c3ccccc3)CC2)c2ccc(N(C)C)cc2)c(OC)c1 (stereo unspecified) was read as D2 PAM-1 -24, D2 ag-1 -1, D2 PAM-2 -17, D2 ag-2 1 and D2 antag 32*.
For Cc1cccc(C)c1OCC(O)CNC(C)c1ccccc1 (stereo unspecified) the results were D2 PAM-1 -14, D2 ag-1 -8, D2 PAM-2 3, D2 ag-2 0 and D2 antag 7.
Screening CCCCOC(=O)/C=C/c1ccc(OC(=O)OC)c(OC(=O)OC)c1 returned D2 PAM-1 -9, D2 ag-1 3, D2 PAM-2 -4, D2 ag-2 0 and D2 antag 74*.
Screening CC(C)NC[C@H](O)c1ccc(O)c(O)c1 returned D2 PAM-1 -5, D2 ag-1 -4, D2 PAM-2 9, D2 ag-2 5 and D2 antag 12.
Screening Cn1c(CN2CCN(CC#N)CC2)c(C#N)c2ccccc21 returned D2 PAM-1 -12, D2 ag-1 0, D2 PAM-2 -3, D2 ag-2 0 and D2 antag -13.
`COC(=O)c1ccccc1NC(=O)c1cc(CN2CCOCC2)on1` gave D2 PAM-2 9 and D2 ag-2 0.
`CCOC(=O)C1(CCOc2ccccc2)CCN(Cc2ccc(C)o2)CC1` gave D2 PAM-1 -19, D2 ag-1 -1, D2 PAM-2 -17, D2 ag-2 -1 and D2 antag 42*.
O=C1N[C@@H](Cc2ccccc2)C(=O)N2CCCC12 (stereo partly specified) was read as D2 PAM-1 -6 and D2 ag-1 -3.
`Cc1cc(Nc2ccc(Cl)cc2)n2ncnc2n1` gave D2 PAM-1 -4, D2 ag-1 -2, D2 PAM-2 5, D2 ag-2 0 and D2 antag -3.
Cc1ccc(S(=O)(=O)N2CCN(C(=O)COC(=O)c3ccccc3OC(F)F)CC2)c(C)c1 was read as D2 PAM-1 -4 and D2 ag-1 -3.
For CSc1nc(Cl)cc(=O)[nH]1 the results were D2 PAM-1 3, D2 ag-1 0, D2 PAM-2 -6, D2 ag-2 0 and D2 antag -23.
`Cc1ccc2oc(=O)c3cc(C(=O)NCCCN4CCCC(C)C4)sc3c2c1` (stereo unspecified) gave D2 PAM-1 -32, D2 ag-1 -2, D2 PAM-2 -18, D2 ag-2 0 and D2 antag 43*.
CCOC(=O)C1CCCN(C(=S)NC2CCCCC2)C1 (stereo unspecified) was read as D2 PAM-1 -2 and D2 ag-1 -1.
`O=C(Nc1ccc(OC(F)(F)F)cc1)C1CC(=O)N(Cc2ccco2)C1` (stereo unspecified) gave D2 PAM-1 6, D2 ag-1 -5, D2 PAM-2 0, D2 ag-2 -2 and D2 antag 47*.
CC(=O)N1CCN(Cc2nc3scc(-c4ccccc4)c3c(=O)[nH]2)CC1 was read as D2 PAM-1 -4, D2 ag-1 -4 and D2 PAM-2 0.
CCc1ccc(NC(=O)CCC(=O)Nc2nnc(C(C)C)s2)cc1 was read as D2 PAM-1 -3, D2 ag-1 0, D2 PAM-2 2, D2 ag-2 1 and D2 antag 43*.
Screening COc1cc(/C=C2\SC(c3ccc(C)cc3)=NC2=O)ccc1O returned D2 PAM-1 -17, D2 ag-1 -4, D2 PAM-2 -4, D2 ag-2 4 and D2 antag 32*.
Screening CCC(C)(C)NC(=O)CN(Cc1ccc2c(c1)OCO2)C(=O)CCC(=O)Nc1nccs1 returned D2 PAM-1 -7, D2 ag-1 -2, D2 PAM-2 4, D2 ag-2 -1 and D2 antag 41*.
For Cc1ccc(C(=O)Nc2cc(Cl)ccc2N2CCCCC2)s1 the results were D2 PAM-1 -2, D2 ag-1 0, D2 PAM-2 -4, D2 ag-2 1 and D2 antag 32*.
